Most compounds without a hit are left out; they make up all but 1.6% or so of the library.
KCNQ2 pot = potentiators of rat KCNQ2 potassium channel; CHO-K1 KCNQ2, FluxOR thallium flux fluorescence; active compounds read high; AID 2239, 2010; B-score at 10 µM; 310,000 compounds, 0.54% hits;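 active = fluorescence ratio B-score at least 3 SD of library B-scores, with initial fluorescence B-score within 3 of them, cut at about 5.3 in these data; same plate scores as AID 2156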;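 also: B-score of peak minus minimum over baseline fluorescence ratio after K+ and Tl+ stimulus; positive B-score means potentiation of KCNQ2 with more thallium influx and brighter signal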
KCNQ2 inh = rat KCNQ2 potassium channel inhibitors, primary screen, cell-based, CHO-K1, FluxOR thallium flux, B-score | Potassium voltage-gated channel subfamily KQT member 2 (Rattus norvegicus), O88943 | 20 min; active compounds read low | B-score at 10 µM | 310,000 compounds, 1.1% hits;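 active = fluorescence ratio B-score at most minus 3 library SDs, with starting brightness B-score within 2 library SDs, cut at about -5.5 in these data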
Kir21 confirm = mouse Kir2.1 channel blockers, retest, confirmation, cell-based, FluxOR thallium flux, duplicate. Tl flux remaining, % of negative control (active compounds read low), % at 10 µM. Kir2.1-expressing cells, FluxOR thallium flux fluorescence; active compounds read low. shares compounds with KCNQ2 pot. 2,300 compounds, 41% hits;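 active = Primary-screen hit whose thallium flux fell at least 3 control SD below untreated wells in both duplicates, with normal baseline fluorescence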;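 also: 0% = blank wells without stimulus and 100% = stimulated no-compound controls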
HEK293 ctr = alters thallium flux in parental HEK293 cells, Kir2.1 counter-screen; FluxOR thallium flux fluorescence; 0% = unstimulated blank wells; shares compounds with KCNQ2 pot; 2,300 compounds, 19% hits; FluxOR signal as % of negative control (100 = no effect), % at 10 µM;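 active = dye signal at least 3 control SD above or below untreated wells in both duplicates, raw fluorescence within 3, either direction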;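 also: percent is based on the flux ratio of peak minus minimum fluorescence over baseline F0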
CHO-K1 Tl ctr = nonspecific thallium flux increase in parental CHO-K1, confirmation, counter-screen for KCNQ2 potentiator project, cell-based, FluxOR thallium flux, duplicate | shares compounds with KCNQ2 pot | parental CHO-K1 cells, FluxOR thallium flux fluorescence; zero = vehicle mean+3SD, 100% = vehicle-minus-blank window | activity increase over 3SD of controls, % at 10 µM | 1,200 compounds, 43% hits;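 active = signal rise of at least 3 SD above the untreated control mean, in both duplicate wells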;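 also: counter screen of KCNQ2 potentiator hits so any rise reflects channel-independent effects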
KCNQ1 pot spec = human KCNQ1 channel potentiation off-target, confirmation, selectivity assay for KCNQ2 potentiator project, cell-based, CHO, FluxOR thallium flux. shares compounds with KCNQ2 pot. CHO KCNQ1 stable, FluxOR thallium flux fluorescence; beyond 3SD, as % of vehicle-control signal. activation over 3SD threshold, % at 10 µM. 1,200 compounds, 28% hits;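 active = fluorescence ratio rise of at least 3 SD of vehicle wells above their mean, in both replicate wells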;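 also: 0% = vehicle mean plus 3 SD and 100% = vehicle minus unstimulated blank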
Target sequence (P51787 whole entry, looked up): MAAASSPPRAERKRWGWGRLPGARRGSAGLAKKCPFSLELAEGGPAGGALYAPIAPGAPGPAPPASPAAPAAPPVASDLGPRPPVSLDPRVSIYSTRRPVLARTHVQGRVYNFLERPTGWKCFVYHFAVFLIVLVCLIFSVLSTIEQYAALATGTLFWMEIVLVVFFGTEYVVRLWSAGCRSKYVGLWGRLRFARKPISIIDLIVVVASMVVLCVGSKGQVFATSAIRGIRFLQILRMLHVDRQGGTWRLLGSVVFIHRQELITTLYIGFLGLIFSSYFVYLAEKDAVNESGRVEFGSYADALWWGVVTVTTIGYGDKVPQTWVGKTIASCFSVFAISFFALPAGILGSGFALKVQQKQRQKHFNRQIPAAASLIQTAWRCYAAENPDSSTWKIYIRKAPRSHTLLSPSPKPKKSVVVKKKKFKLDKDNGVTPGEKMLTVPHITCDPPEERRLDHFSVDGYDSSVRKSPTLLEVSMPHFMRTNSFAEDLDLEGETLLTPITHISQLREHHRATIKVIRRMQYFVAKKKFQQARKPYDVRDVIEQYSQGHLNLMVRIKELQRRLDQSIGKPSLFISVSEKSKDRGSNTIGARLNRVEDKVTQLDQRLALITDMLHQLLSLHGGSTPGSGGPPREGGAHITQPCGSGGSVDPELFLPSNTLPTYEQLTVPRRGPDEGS
KCNQ2 pot confirm = rat KCNQ2 channel potentiators, confirmation, cell-based, CHO, FluxOR thallium flux, duplicate. shares compounds with KCNQ2 pot. CHO-KCNQ2 cells, FluxOR thallium flux fluorescence. potentiation, less the hit threshold, % at 10 µM. 1,200 compounds, 68% hits;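 active = fluorescence ratio rising 3 SD or more over the vehicle control mean in both replicates, plus primary screen hit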;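 also: peak minus minimum thallium fluorescence divided by baseline after K/Tl stimulus; 0% = vehicle mean plus 3 SD and 100% = vehicle minus unstimulated blank difference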
Kir21 spec = mouse Kir2.1 channel activation off-target, confirmation, selectivity assay for KCNQ2 potentiator project, cell-based, HEK293, FluxOR thallium flux; activity over 3SD threshold, % at 10 µM; shares compounds with KCNQ2 pot; 1,200 compounds, 2% hits; HEK293 Kir2.1, FluxOR thallium flux fluorescence;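 active = fluorescence ratio rise of at least 3 SD above the vehicle-control mean, seen in both replicates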;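 also: 0% = vehicle mean plus 3 SD and 100% = vehicle minus no-stimulus blank window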
KCNQ2 W236L MoA = potentiators of retigabine-insensitive KCNQ2 W236L, mechanism study for KCNQ2 potentiator project, cell-based, rat KCNQ2 W236L, CHO, automated patch clamp; 940 compounds, 10% hits; automated patch clamp current; shares compounds with KCNQ2 pot; current increase over 3SD of negative controls (%), active compounds read high, % at 25 µM;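 active = current increase at least 3 SD of the untreated controls above them in both duplicate recordings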
Numbers without * were called inactive; i = inactive; · = not tested or not shown.

SMILES	KCNQ2 pot	KCNQ2 inh	Kir21 confirm	HEK293 ctr	others
COc1ccc(CCNC(=O)CSc2ccc3nnc(CCNC(=O)c4ccccc4)n3n2)cc1OC	·	i	·	·
Cc1nc2ccccc2nc1OCc1ccc([N+](=O)[O-])cc1	·	i	·	·
O=C(CSc1nc(N2CCCCC2)nc(N2CCCCC2)n1)c1ccccc1	32*	i	i	i	CHO-K1 Tl ctr=-6;KCNQ1 pot spec=38*;KCNQ2 pot confirm=20*;Kir21 spec=-28;KCNQ2 W236L MoA=i
Cc1ccc2cc(C#N)c(N3CCCN(C(=S)NCCCN(C)C)CC3)nc2c1	·	i	·	·
CC1=CCC2C(=O)N(c3ccc(OC(=O)c4ccco4)cc3)C(=O)C2C1 (centres undefined)	·	i	64%*	128%*
C=CCN(CC=C)C(=O)c1ccc(OC2CCN(C(C)=O)CC2)c(OC)c1	0.54	i	·	·
Cc1ccccc1OCCNCC(C)O (centres undefined)	·	i	·	·
NC(=O)COC(=O)c1sc2ccccc2c1Cl	0.01	i	·	·
COc1ccc(OC)c(C(=O)NC2CCSc3ccccc32)c1 (centres undefined)	·	i	·	·
Cc1ccc(NC(=O)COC(=O)/C(=C/c2cccs2)c2cccs2)cc1S(=O)(=O)N(C)C	2.3	i	·	·
COc1ccccc1C(=O)NNC(=O)C(=O)NC1CCCCC1	8.5*	i	i	321%*	CHO-K1 Tl ctr=-6;KCNQ1 pot spec=33*;KCNQ2 pot confirm=42*;Kir21 spec=-18;KCNQ2 W236L MoA=i
CN(C)CCN(C(=O)c1ccc2c(c1)OCCO2)c1nc2cc3c(cc2s1)OCO3	·	i	·	·
Cc1cccc(NC(=O)CCC(=O)N/N=C/c2ccco2)c1	·	i	·	·
CC(C)(C)C(=O)Nc1cccc(OC(F)(F)C(F)Cl)c1 (centres undefined)	5.8*	i	i	i	CHO-K1 Tl ctr=-15;KCNQ1 pot spec=11*;KCNQ2 pot confirm=30*;Kir21 spec=-40;KCNQ2 W236L MoA=i
NS(=O)(=O)c1ccc(CCNC(c2ccccc2)c2ccccc2)cc1	0.51	i	·	·
CCCn1c(C)nc2c(c1=O)c1nc3ccccc3nc1n2CCC1=CCCCC1	·	i	·	·
COc1ccccc1C(CCN(Cc1cccs1)C(C)=O)c1ccco1 (centres undefined)	·	i	·	·
CCOC(=O)N1CCN(C(=O)CN(c2ccc(OC)cc2)S(C)(=O)=O)CC1	27*	i	i	i	CHO-K1 Tl ctr=15*;KCNQ1 pot spec=-12;KCNQ2 pot confirm=-24;Kir21 spec=-36
COc1cccc(NC(=O)NCCCSC2CCCCC2)c1	6.5*	i	i	i	CHO-K1 Tl ctr=-5;KCNQ1 pot spec=-16;KCNQ2 pot confirm=13*;Kir21 spec=-25;KCNQ2 W236L MoA=i
O=C(C1CCCCCC1)N1CC[C@@H](N2CCC(O)CC2)[C@H](O)C1	·	i	·	·
Cc1onc(-c2ccccc2Cl)c1C(=O)NNC(=O)c1cccc(F)c1	0.02	i	·	·
Cc1nc2scc(-c3ccccc3)c2c(=O)n1N=C1C=CC(=O)C=C1	·	i	62%*	51%*
CC1(C)CC(=O)C2=C(C1)Nc1ccccc1NC2c1ccc([N+](=O)[O-])cc1 (centres undefined)	0.22	i	·	·
COc1ccc(N(CC(=O)NC2CC3CCC2C3)S(=O)(=O)c2ccccc2)cc1Cl (centres undefined)	·	i	·	·
COc1cccc(CC(=O)Nc2ccc3c(c2)CCC3)c1	6*	i	i	i	CHO-K1 Tl ctr=-14;KCNQ1 pot spec=-18;KCNQ2 pot confirm=12*;Kir21 spec=-30;KCNQ2 W236L MoA=i
SMILES	KCNQ2 pot	KCNQ2 inh	Kir21 confirm	HEK293 ctr	others
CSc1nn2cc(CCN3CCOCC3)c(-c3ccc(F)cc3)nc2c1C#N	0.04	i	·	·
Cc1nc2ccc(NC(=O)c3cccc(S(=O)(=O)N(C)c4ccccc4)c3)cc2s1	·	i	·	·
O=C1CC(NS(=O)(=O)c2cccnc2)CN1c1ccccc1 (centres undefined)	·	i	·	·
COc1cc(CNC(=O)c2cnc(C)cn2)cc(OC)c1	·	i	·	·
COc1ccc(CCN2CCC(Nc3nc4ccccc4n3Cc3ccc(F)cc3)CC2)cc1	·	i	i	i
Cc1ccc(NC(=O)COc2ccc(C(=O)c3ccccc3)cc2)c(O)c1	0.37	i	·	·
Cc1ccc(CNCCCSc2ncccn2)cc1	·	i	·	·
O=C1C=CC(=O)C(C2=C3C(=O)N(CCc4ccccc4)CC(=O)N3CCC2)=C1	0.29	i	69%*	69%*
Cc1cc(Br)ccc1OCC(=O)NNC(=O)C(=O)Nc1ccccc1	11*	i	i	228%*	CHO-K1 Tl ctr=70*;KCNQ1 pot spec=-7;KCNQ2 pot confirm=36*;Kir21 spec=-21;KCNQ2 W236L MoA=i
CCc1ccc2nc(N(CCCN(C)C)C(=O)c3ccc(C(=O)c4ccccc4)cc3)sc2c1	·	i	·	·
CCC(=O)N(Cc1ccco1)c1nc(-c2ccc(OC)cc2)cs1	·	i	·	·
O=C(NCC1CCCN(Cc2ccc3c(c2)OCCO3)C1)c1ccc2c(c1)OCO2 (centres undefined)	0.77	i	·	·
CCCCc1nc(SCC(=O)N2CCOCC2)c2c(=O)n(C)c(=O)n(C)c2n1	5.4*	i	i	i	CHO-K1 Tl ctr=-4;KCNQ1 pot spec=57*;KCNQ2 pot confirm=9.8*;Kir21 spec=-28;KCNQ2 W236L MoA=i
O=C(CSCc1nc2c(nnn2Cc2ccc(F)cc2)c(=O)[nH]1)Nc1cccc(C(F)(F)F)c1	0.72	i	·	·
CCc1cc2ccc(C)cc2nc1SCC(=O)NC1CCCC1	0.43	i	·	·
O=C(Nc1ccc(OCc2ccccc2)cc1)Nc1cccnc1	7.2*	i	i	i	CHO-K1 Tl ctr=-25;KCNQ1 pot spec=64*;KCNQ2 pot confirm=11*;Kir21 spec=-31;KCNQ2 W236L MoA=i

Screening results from PubChem.
